# Laboratory results reported in the supplement of paper PMC4466140.
# How the values were obtained:
# Experiment in all cases: SPOT peptide array binding signal intensity (averaged, normalized) (arbitrary units (background-subtracted, floor 0; scale differs between SH3 domains)); higher = stronger binding of the SH3 domain to the peptide
# [1] = target: AgAbp1
# Method in brief: (§1)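 GST-fused SH3 domains from four yeast species were expressed in E. coli BL21(DE3), purified on glutathione Sepharose and incubated at 10 μg/ml overnight at 4°C in TBS-based blocking buffer on cellulose membranes carrying synthetic 15-mer peptides, with cysteines replaced by serines. Bound protein was detected with anti-GST antibody, an HRP anti-mouse secondary and luminol, then imaged and quantified with Genespotter. Binding signal is the normalized, background-subtracted spot intensity averaged over replicates, in arbitrary units that differ between domains.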
# [2] = target: AgBbc1
# Method in brief: as §1
# [3] = target: AgBem1-D1
# Method in brief: as §1
# [4] = target: AgBzz1-D1
# Method in brief: as §1
# [5] = target: AgBzz1-D2
# Method in brief: as §1
# [6] = target: AgCyk3
# Method in brief: as §1
# [7] = target: AgFus1
# Method in brief: as §1
# [8] = target: AgHof1
# Method in brief: as §1
# [9] = target: AgHse1
# Method in brief: as §1
# [10] = target: AgLsb1
# Method in brief: as §1
# [11] = target: AgLsb4
# Method in brief: as §1
# [12] = target: AgMyo5
# Method in brief: as §1
# [13] = target: AgNbp2
# Method in brief: as §1
# [14] = target: AgRvs167
# Method in brief: as §1
# [15] = target: AgSho1
# Method in brief: as §1
# [16] = target: AgSla1-D1-D2
# Method in brief: as §1
# [17] = target: AgSla1-D3
# Method in brief: as §1
# [18] = target: CaAbp1-D1
# Method in brief: as §1
# [19] = target: CaAbp1-D2
# Method in brief: as §1
# [20] = target: CaBbc1
# Method in brief: as §1
# [21] = target: CaBem1-D1
# Method in brief: as §1
# [22] = target: CaBzz1-D1
# Method in brief: as §1
# [23] = target: CaBzz1-D2
# Method in brief: as §1
# [24] = target: CaCyk3
# Method in brief: as §1
# [25] = target: CaFus1
# Method in brief: as §1
# [26] = target: CaHof1
# Method in brief: as §1
# [27] = target: CaHse1
# Method in brief: as §1
# [28] = target: CaLsb1
# Method in brief: as §1
# [29] = target: CaLsb4
# Method in brief: as §1
# [30] = target: CaMyo5
# Method in brief: as §1
# [31] = target: CaNbp2
# Method in brief: as §1
# [32] = target: CaRvs167
# Method in brief: as §1
# [33] = target: CaRvs167-3
# Method in brief: as §1
# [34] = target: CaSho1
# Method in brief: as §1
# [35] = target: CaSla1-D1-D2
# Method in brief: as §1
# [36] = target: CaSla1-D3
# Method in brief: as §1
# [37] = target: ScAbp1
# Method in brief: as §1
# [38] = target: ScBbc1
# Method in brief: as §1
# [39] = target: ScBem1-D1
# Method in brief: as §1
# [40] = target: ScBzz1-D1
# Method in brief: as §1
# [41] = target: ScBzz1-D2
# Method in brief: as §1
# [42] = target: ScCyk3
# Method in brief: as §1
# [43] = target: ScFus1
# Method in brief: as §1
# [44] = target: ScHof1
# Method in brief: as §1
# [45] = target: ScHse1
# Method in brief: as §1
# [46] = target: ScLsb1
# Method in brief: as §1
# [47] = target: ScLsb2
# Method in brief: as §1
# [48] = target: ScLsb3
# Method in brief: as §1
# [49] = target: ScLsb4
# Method in brief: as §1
# [50] = target: ScMyo3
# Method in brief: as §1
# [51] = target: ScMyo5
# Method in brief: as §1
# [52] = target: ScNbp2
# Method in brief: as §1
# [53] = target: ScPex13
# Method in brief: as §1
# [54] = target: ScRvs167
# Method in brief: as §1
# [55] = target: ScSho1
# Method in brief: as §1
# [56] = target: ScSla1-D1-D2
# Method in brief: as §1
# [57] = target: ScSla1-D3
# Method in brief: as §1
# [58] = target: SpAbp1-D1
# Method in brief: as §1
# [59] = target: SpBbc1
# Method in brief: as §1
# [60] = target: SpBzz1-D1
# Method in brief: as §1
# [61] = target: SpBzz1-D2
# Method in brief: as §1
# [62] = target: SpCyk3
# Method in brief: as §1
# [63] = target: SpHof1
# Method in brief: as §1
# [64] = target: SpHof1-2
# Method in brief: as §1
# [65] = target: SpHof1-3
# Method in brief: as §1
# [66] = target: SpHse1
# Method in brief: as §1
# [67] = target: SpLsb1
# Method in brief: as §1
# [68] = target: SpLsb4
# Method in brief: as §1
# [69] = target: SpMyo1
# Method in brief: as §1
# [70] = target: SpNbp2
# Method in brief: as §1
# [71] = target: SpPex13
# Method in brief: as §1
# [72] = target: SpRvs167
# Method in brief: as §1
# [73] = target: SpSla1-D1-D2
# Method in brief: as §1
# [74] = target: SpSla1-D3
# Method in brief: as §1
binder,measurement,setting,value
EREKALPPIPFTTTL,SPOT peptide array binding signal intensity,[1],≤ 0
same,SPOT peptide array binding signal intensity,[2],≤ 0
same,SPOT peptide array binding signal intensity,[3],71
same,SPOT peptide array binding signal intensity,[4],13
same,SPOT peptide array binding signal intensity,[5],≤ 0
same,SPOT peptide array binding signal intensity,[6],2
same,SPOT peptide array binding signal intensity,[7],5
same,SPOT peptide array binding signal intensity,[8],132
same,SPOT peptide array binding signal intensity,[9],0.5
same,SPOT peptide array binding signal intensity,[10],18
same,SPOT peptide array binding signal intensity,[11],3.5
same,SPOT peptide array binding signal intensity,[12],≤ 0
same,SPOT peptide array binding signal intensity,[13],≤ 0
same,SPOT peptide array binding signal intensity,[14],0.333
same,SPOT peptide array binding signal intensity,[15],5670
same,SPOT peptide array binding signal intensity,[16],≤ 0
same,SPOT peptide array binding signal intensity,[17],≤ 0
same,SPOT peptide array binding signal intensity,[18],≤ 0
same,SPOT peptide array binding signal intensity,[19],≤ 0
same,SPOT peptide array binding signal intensity,[20],≤ 0
same,SPOT peptide array binding signal intensity,[21],1.5
same,SPOT peptide array binding signal intensity,[22],≤ 0
same,SPOT peptide array binding signal intensity,[23],1.53e-05
same,SPOT peptide array binding signal intensity,[24],≤ 0
same,SPOT peptide array binding signal intensity,[25],125
same,SPOT peptide array binding signal intensity,[26],3
same,SPOT peptide array binding signal intensity,[27],30
same,SPOT peptide array binding signal intensity,[28],0.5
same,SPOT peptide array binding signal intensity,[29],≤ 0
same,SPOT peptide array binding signal intensity,[30],0.5
same,SPOT peptide array binding signal intensity,[31],≤ 0
same,SPOT peptide array binding signal intensity,[32],2.67
same,SPOT peptide array binding signal intensity,[33],1
same,SPOT peptide array binding signal intensity,[34],4810
same,SPOT peptide array binding signal intensity,[35],≤ 0
same,SPOT peptide array binding signal intensity,[36],0.5
same,SPOT peptide array binding signal intensity,[37],≤ 0
same,SPOT peptide array binding signal intensity,[38],1
same,SPOT peptide array binding signal intensity,[39],≤ 0
same,SPOT peptide array binding signal intensity,[40],≤ 0
same,SPOT peptide array binding signal intensity,[41],2
same,SPOT peptide array binding signal intensity,[42],5
same,SPOT peptide array binding signal intensity,[43],2
same,SPOT peptide array binding signal intensity,[44],66
same,SPOT peptide array binding signal intensity,[45],≤ 0
same,SPOT peptide array binding signal intensity,[46],≤ 0
same,SPOT peptide array binding signal intensity,[47],≤ 0
same,SPOT peptide array binding signal intensity,[48],≤ 0
same,SPOT peptide array binding signal intensity,[49],0.5
same,SPOT peptide array binding signal intensity,[50],≤ 0
same,SPOT peptide array binding signal intensity,[51],≤ 0
same,SPOT peptide array binding signal intensity,[52],≤ 0
same,SPOT peptide array binding signal intensity,[53],86.8
same,SPOT peptide array binding signal intensity,[54],3.5
same,SPOT peptide array binding signal intensity,[55],7050
same,SPOT peptide array binding signal intensity,[56],≤ 0
same,SPOT peptide array binding signal intensity,[57],≤ 0
same,SPOT peptide array binding signal intensity,[58],≤ 0
same,SPOT peptide array binding signal intensity,[59],≤ 0
same,SPOT peptide array binding signal intensity,[60],61
same,SPOT peptide array binding signal intensity,[61],≤ 0
same,SPOT peptide array binding signal intensity,[62],3.5
same,SPOT peptide array binding signal intensity,[63],1190
same,SPOT peptide array binding signal intensity,[64],1870
same,SPOT peptide array binding signal intensity,[65],3060
same,SPOT peptide array binding signal intensity,[66],29.2
same,SPOT peptide array binding signal intensity,[67],≤ 0
same,SPOT peptide array binding signal intensity,[68],7
same,SPOT peptide array binding signal intensity,[69],32.5
same,SPOT peptide array binding signal intensity,[70],≤ 0
same,SPOT peptide array binding signal intensity,[71],1
same,SPOT peptide array binding signal intensity,[72],38.7
same,SPOT peptide array binding signal intensity,[73],9
same,SPOT peptide array binding signal intensity,[74],0.5
DDEDVPPQLPTRTKS,SPOT peptide array binding signal intensity,[1],≤ 0
same,SPOT peptide array binding signal intensity,[2],14.5
same,SPOT peptide array binding signal intensity,[3],1
same,SPOT peptide array binding signal intensity,[4],28
same,SPOT peptide array binding signal intensity,[5],11.5
same,SPOT peptide array binding signal intensity,[6],≤ 0
same,SPOT peptide array binding signal intensity,[7],6.5
same,SPOT peptide array binding signal intensity,[8],28
same,SPOT peptide array binding signal intensity,[9],17
same,SPOT peptide array binding signal intensity,[10],14
same,SPOT peptide array binding signal intensity,[11],6150
same,SPOT peptide array binding signal intensity,[12],1.75
same,SPOT peptide array binding signal intensity,[13],≤ 0
same,SPOT peptide array binding signal intensity,[14],53.2
same,SPOT peptide array binding signal intensity,[15],10
same,SPOT peptide array binding signal intensity,[16],≤ 0
same,SPOT peptide array binding signal intensity,[17],≤ 0
same,SPOT peptide array binding signal intensity,[18],≤ 0
same,SPOT peptide array binding signal intensity,[19],≤ 0
same,SPOT peptide array binding signal intensity,[20],45
same,SPOT peptide array binding signal intensity,[21],9.5
same,SPOT peptide array binding signal intensity,[22],≤ 0
same,SPOT peptide array binding signal intensity,[23],≤ 0
same,SPOT peptide array binding signal intensity,[24],3
same,SPOT peptide array binding signal intensity,[25],78
same,SPOT peptide array binding signal intensity,[26],7.5
same,SPOT peptide array binding signal intensity,[27],27
same,SPOT peptide array binding signal intensity,[28],6.5
same,SPOT peptide array binding signal intensity,[29],6780
same,SPOT peptide array binding signal intensity,[30],2
